D3 antag: antagonists of human D3 dopamine receptor; P35462; D3R cells, DiscoveRx beta-arrestin luminescence, antagonist mode; stronger effect = lower value; max response, negative = inhibition, %; hit rate 2.5% among 360,000; AID 652054; in the data active = max response below about -50%; inconclusive = no clear call, values can overlap the other calls; note: % is set by controls: 0 for no effect and ±100 for the full control effect
Target sequence (P35462 whole entry, looked up): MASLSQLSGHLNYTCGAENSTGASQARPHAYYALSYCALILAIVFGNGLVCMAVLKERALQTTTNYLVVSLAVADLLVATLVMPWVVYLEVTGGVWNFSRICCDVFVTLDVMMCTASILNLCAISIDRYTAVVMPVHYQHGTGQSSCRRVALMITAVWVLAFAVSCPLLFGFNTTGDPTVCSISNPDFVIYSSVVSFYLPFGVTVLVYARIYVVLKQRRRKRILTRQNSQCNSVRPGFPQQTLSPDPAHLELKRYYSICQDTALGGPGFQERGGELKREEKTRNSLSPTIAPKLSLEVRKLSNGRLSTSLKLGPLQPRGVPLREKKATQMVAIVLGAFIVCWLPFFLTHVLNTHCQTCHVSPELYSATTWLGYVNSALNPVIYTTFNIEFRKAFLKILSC
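Cells expressing the human receptor were seeded at 1500 cells/well, incubated overnight at 37 degrees C in 5% CO2, then exposed to library compounds with dopamine controls for 90 minutes at 37 degrees C before luminescent detection.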
KB-V1 cytotox: KB-V1 MDR subline cytotoxicity | KB-V1 MDR cells viability, CellTiter-Glo, 72 h | Potency, µM (highest dose often 46.1 µM), actives largely listed as cytotoxic | hit rate 3.4% among 400,000; note: potency is the fitted concentration of half-maximal effect; % is set by controls: 0 for no effect and ±100 for the full control effect; nearly all actives have a fitted effect of over 60% in size
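Following 72 h at 37 degrees C with compound, KB-V1 cell viability was read by CellTiter-Glo luminescence, medium being phenol-red-free DMEM plus 10% FBS; concentration-response parameters came from normalized, curve-fitted qHTS data.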
SW480 rerep: inducers of DNA re-replication in SW480 colon cancer cells | SW480 DNA re-replication, Hoechst DNA content imaging, 48 h | hit rate 1.8% among 340,000 | Potency, µM (titrated, usually from 46.1 µM), without a hit: top-dose re-replication activation, hits mostly activators | AID 624297; note: potency is the fitted concentration of half-maximal effect; % of control where 0% means no effect; nearly all actives have a fitted effect of over 55% in size
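250 cells/well; 23 nL cpd via pin tool; 48 hr, 37 C, 5% CO2; Hoechst 40 min; imager read of total nuclear intensity, ex 405/em 500-530 nm.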
MCF10A rereplic: inducers of DNA re-replication in MCF 10A breast cells; MCF 10A DNA re-replication, Hoechst nuclear intensity, 48 h; hit rate 2.9% among 350,000; Potency, µM (titrated, usually from 46.1 µM), for the others: top-dose activity, positive = re-replication, most hits filed as activators; note: potency is the fitted concentration of half-maximal effect; % of control where 0% means no effect; nearly all actives have a fitted effect of over 50% in size
KB-3-1 cytotox: KB-3-1 parental cell cytotoxicity; KB-3-1 viability, CellTiter-Glo ATP luminescence, 72 h; Potency, µM (series often up to 46.1 µM), most hits filed as cytotoxic; hit rate 1.4% among 400,000; AID 1347075; note: potency is the fitted concentration of half-maximal effect; % is set by controls: 0 for no effect and ±100 for the full control effect; nearly all actives have a fitted effect of over 60% in size
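Luminescent ATP read-out (CellTiter-Glo) measures survival of drug-naive KB-3-1 cells after 72 h compound exposure at 37 °C. Titration series was screened from lowest to highest concentration, with DMSO vehicle plates as background controls.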
DRD3 agonist: agonists of human D3 dopamine receptor; D3R DiscoveRx beta-arrestin cells, luminescence, 90 min; hit rate 0.58% among 410,000; P35462; max activation, %; in the data active = max activation above about 30%; note: 0% is about no effect
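Cells at 1500/well, incubated overnight, then treated with pinned compounds (dopamine as control) for 90 min at 37 degrees C. DiscoveRx reagent added for 30 - 60 minutes at room temperature; luminescence read.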
Active calls of the source: *; i = inactive; ? = inconclusive; . = no result given; ! = not confirmed by another sample; [ ] = remark or other dose. Shown are actives, neighbours in structure and some others; about 8.9% of the full set was active somewhere. Unless noted, calls come from the whole dose curve; as a rule, active = well fitted curve in the direction sought with a large enough effect; inconclusive = small, poorly fitted or top-dose-only effect, or another doubt; inactive = no such curve, though single readings can be large; an effect the other way counts as inactive or inconclusive.

SMILES | D3 antag | KB-V1 cytotox | SW480 rerep | MCF10A rereplic | KB-3-1 cytotox | DRD3 agonist
COCCNCCOc1ccccc1-c1ccccc1 | -83* | i | -1%[9.22 µM] | 2% | i | -10
CCOC(=O)c1ccc(S(=O)(=O)NCC(c2ccc(N(C)C)cc2)c2c[nH]c3ccccc23)cc1 (configuration not stated) | -10 | ? | -3% | 0% | i | -29
CCc1nc2ccccc2c(C(=O)OCC(=O)Nc2cccc(S(=O)(=O)N3CCOCC3)c2)c1C | 105 | 6.5µM* | ? | 109% | 21µM* | 33*
Cc1cc(Br)ccc1NC(=O)CN(C)C(=O)CSC(=S)N1CCCC1 | -23 | 13µM* | -5% | -2% | i | -6
Cc1nn(Cc2ccccc2)c(Cl)c1C(=O)OCc1nnc(-c2ccc(Cl)cc2)o1 | 0 | i | -5% | 15% | i | 5
CN(c1ccccc1)S(=O)(=O)c1cccc(NC(=O)c2ccc(Cl)c([N+](=O)[O-])c2)c1 | 0 | 16µM* | 4% | ? | 21µM* | -8
COc1cccc(NS(=O)(=O)c2cc(-c3cnc(C4CC4)o3)ccc2C)c1 | . | 7.3µM* | . | . | 4.1µM* | -16
COc1ccc(C2=NOC(C(=O)NC(C)C)C2)cc1 (configuration not stated) | -26 | i | 2% | 2% | ? | -1
COc1cc2c(N3CCN(C(=O)Nc4ccc(OC(C)C)cc4)CC3)ncnc2cc1OCCCN1CCCCC1 | . | . | . | . | . | -23
CCN(CC)CCCN(C(=O)c1cccs1)c1nc(-c2ccc(OC)cc2)cs1 | ? | 8.2µM* | 18µM* | ? | ? | -50
CCOc1cc(/C=C2\N=C(SCC)SC2=O)cc([N+](=O)[O-])c1OC(C)=O | -97* | i | -16% | -34% | i | -8
Cc1ccc(OCC(=O)OC(C)CN2CCCCC2)cc1 (configuration not stated) | 11 | i | -100% | 1µM* | i | 4
Cn1cc([N+](=O)[O-])c(C(=O)Nc2ccc(C(=O)N3CCCCC3)cc2)n1 | -11 | ? | 15µM* | 21µM* | 23µM* | 0
Cc1nn(C)c2c1c(C(F)(F)F)cc(=O)n2CC(=O)NCc1ccc(OC(C)C)cc1 | . | i | . | . | i | 7
CC(=O)c1ccc(NC(=O)c2cc(C3CC3)nc3c2c(C)nn3-c2ccc(C)cc2)cc1 | . | i | . | . | i | 0
O=C(Nc1cccc(Cl)c1)c1cc2c(=O)[nH]c3ccccc3c2s1 | . | i | . | . | i | 3
COc1ccc(C)cc1NC(=O)c1cc(S(=O)(=O)N2CCCCC2)ccc1N1CCOCC1 | -4 | i | 16% | -2% | i | -3
CCOC(=O)c1c(C)cc(O)cc1O | 10 | i | -35% | 6% | i | 38*
CC(Sc1nnc2ccccn12)C(=O)Nc1ncc(Cl)cc1Cl (configuration not stated) | -50* | i | -8% | 4% | i | -5
Cc1ccc(C(=O)N/N=C2\CCc3ccccc32)c(C)c1 | -8 | 23µM* | 1% | 2% | i | 0
Cn1nnc2c(N3CCN(c4cccc(Cl)c4)CC3)ncnc21 | . | i | . | . | i | -6
COc1cc(C(=O)Nc2ccc(C)cc2)c2ccccc2n1 | -2 | ? | 21µM* | 5.8µM* | 0.82µM* | -3
O=C(/C=C/c1cn(CC(O)CN2CCCCC2)c2ccccc12)c1ccccc1 (configuration not stated) | ? | i | 21µM* | 21µM* | i | -40
CC[C@H](C)C(C(=O)N1CCN(C(=O)OC(C)(C)C)CC1)n1cc(C(CC(C)C)NC(=O)OC(C)(C)C)nn1 (some centres not stated) | 21 | i | 0% | 1% | i | 6
CN(C)CCC(=O)c1ccc(F)cc1 | 1 | i | ? | ? | i | 1
